Measured values from PubChem BioAssay AID841 (Emory University Molecular Libraries Screening Center, 2007).
Among all 140,000 compounds or so, about 2,100 (1.5%) were called active. This excerpt belongs to a sample that is enriched for actives. A number with no mark means an inactive call. Rule as the data show it: active = protection mostly above about 24% (no sharp cut-off); inactive = mostly below about 26%.

Assay: blockers of measles virus-induced cell death – single point, MLSMR library, absorbance, measles RdRp inhibitor project, primary screen (AID 841)
Conditions: Measles virus-infected cells, CPE protection, at 4 µM, stronger effect = higher value

| Compound | protection (pct of control) |
| --- | --- |
| COc1ccc(NC(=O)COC(=O)Cn2c(C)nc3ccccc32)cc1OC | 50.1% (active) |
| CCC(=O)N1c2ccc(S(=O)(=O)CCC(=O)N3CCN(c4ccccc4)CC3)cc2CC1C (stereo unspecified) | 8.07% |
| COc1cc2c(cc1OC)C(=O)NCC(C)(C)O2 | 6.34% |
| Cc1ccc(-c2csc(SCC(=O)Nc3cc(C)on3)n2)cc1 | 7.27% |
| CCCCC(=O)N(c1ccc(OC)cc1)C1C=CS(=O)(=O)C1 (stereo unspecified) | 43.6% (active) |
| O=c1cc(CSc2ccc(Cl)cc2)nc(N2CCOCC2)[nH]1 | 15.7% |
| CN(CCCC(=O)Nc1nccs1)S(=O)(=O)c1ccc(Cl)cc1 | 15.3% |
| Cc1cc(C)c(C2C3=C(Nc4c2c(C)nn4-c2ccccn2)c2ccccc2C3=O)c(C)c1 (stereo unspecified) | 7.66% |
| Cc1nnc(NC(=O)/C=C/c2ccco2)s1 | 22.5% |
| COc1ccc(Br)cc1C(=O)NC(=S)Nc1cc(-c2nc3ccccc3[nH]2)ccc1C | 3.52% |
| Cc1cc(C)c(S(=O)(=O)N2C=CC(C(F)(F)F)=NCC2)c(C)c1 | 30.8% (active) |
| Cc1c(C(=O)NCCN2C(=O)S/C(=C\c3cccs3)C2=O)cccc1[N+](=O)[O-] | 19.9% |
| COc1ccc(OC)c(/C=N/NC(=O)CSc2nnc(C)n2-c2ccccc2)c1 | 6.95% |
| O=C(NNC1CC(=O)N(c2cccc(Cl)c2)C1=O)c1cccnc1 (stereo unspecified) | 8.5% |
| CCOc1ccc(Nc2nc(Cc3nnc(SCC(=O)c4ccc(C)cc4)o3)cs2)cc1 | 31.3% (active) |
| Cc1c(C(=O)N2CCOCC2)[nH]c2ccc(OCc3ccccc3)cc12 | 11.5% |
| CCOc1cc(/C=N/O)ccc1OCc1ccccc1F | 36.5% (active) |
| Cc1ccc(-c2nc(C)sc2CC(=O)OCC(=O)Nc2c(F)cccc2F)cc1 | 4.46% |
| COc1ccc(C)cc1NC(=O)CSc1ccc(Cl)cc1 | 9.52% |
| O=C(CSc1ccc(C(F)(F)F)cc1[N+](=O)[O-])NCCOc1ccccc1 | 16.6% |
| O=C(CSc1ncn[nH]1)Nc1nsc(-c2ccccc2)n1 | 2.9% |
| O=C(CCl)NNc1cccc(Cl)n1 | 28.9% (active) |
| Cc1ccc(-c2cc(N)on2)cc1 | 16.5% |
| Cc1ccc(S(=O)(=O)Nc2nc(C)cc(N/N=C/c3ccc(O)cc3)n2)cc1 | 10.3% |

| Compound | protection (pct of control) |
| --- | --- |
| COC(=O)c1ccc(C(=O)OC)c(NC(=S)N2CCN(c3ccc(F)cc3)CC2)c1 | 54.6% (active) |
| CC(=O)N1CCN(CCN=CC2=C(O)CC(C)(C)CC2=O)CC1 | 2.75% |
| Cc1ccc(C)c(OCC(=O)N2CCN(C(=O)c3ccco3)CC2)c1 | 10.9% |
| CCOc1ccc(Br)cc1CSC(=N)N | 25.8% (active) |
| COc1ccc(C2CC(c3ccccc3)=NN2C(=O)c2ccc(Cl)c([N+](=O)[O-])c2)cc1 (stereo unspecified) | 5.64% |
| Cc1ccc(N2C(=O)C(NC(=O)c3c(F)cccc3F)(C(F)(F)F)C3=C2CC(C)(C)CC3=O)cc1 (stereo unspecified) | 5.53% |
| CONc1nc2nonc2nc1NOC | 8.78% |
| C=CCn1c(=N)n(CC(O)COc2ccc(OC)cc2)c2ccccc21 (stereo unspecified) | 19.9% |
| Cc1ccc(-c2csc(NC(=O)Cc3cccs3)n2)cc1C | 42.2% (active) |
| CC1CN(S(=O)(=O)c2ccc(C(=O)Nc3sccc3C(N)=O)cc2)CC(C)O1 (stereo unspecified) | 9.47% |
| CCOc1cc(C(=O)Nc2c(C)ccc3nsnc23)cc(OCC)c1OCC | 37.8% (active) |
| Cc1cccc(NC(=O)COc2ccc(Br)cc2C)n1 | 6.52% |
| Cc1ccc(-n2c(SCC(=O)Nc3ncc(Cl)cc3Cl)nc3ccccc32)cc1 | 45.3% (active) |
| CC(OC(=O)CNS(=O)(=O)/C=C/c1ccccc1)C(=O)Nc1ccc(S(=O)(=O)N2CCCC2)cc1 (stereo unspecified) | 8.77% |
| COc1ccc(-c2csc3ncnc(Oc4ccc5c(C)cc(=O)oc5c4)c23)cc1 | 6.48% |
| CCN(CC)S(=O)(=O)c1ccc(C)c(NC(=O)COc2ccc(Br)cc2Cl)c1 | 52.8% (active) |
| CCOC(=O)c1c(C)n(C)c2ccc(OC)c(NS(=O)(=O)CC)c12 | 7.46% |
| Cc1cccc(Cn2c(SCCO)nc3c2c(=O)n(C)c(=O)n3C)c1 | 38.3% (active) |
| COC(=O)[C@H](C)[C@H]1C[C@]1(C)[C@H](NC(=O)OCc1ccccc1)c1ccccc1 | 3.04% |
| CCCCCC(=O)NC(=S)NNC(=O)c1ccc([N+](=O)[O-])cc1 | 3.27% |
| C/C(=N/NC(=O)c1ccc(Br)o1)c1ccc(C)o1 | 13% |
| O=C(NC(=S)Nc1cc(C(F)(F)F)ccc1N1CCOCC1)c1ccc(-c2cccc(Cl)c2)o1 | 1.76% |
| Cc1cc(=O)n2nc(N3CCCC(C(=O)N4CCN(C)CC4)C3)sc2n1 (stereo unspecified) | 14.9% |
| CC(=O)Nc1ccc(C(=O)CSc2nnc(Cc3ccccc3)o2)cc1 | 5.61% |

| Compound | protection (pct of control) |
| --- | --- |
| C/C(=N\NC(=O)Cc1ccc(F)cc1)c1ccc(F)cc1 | 16.1% |
| Cc1cc([N+](=O)[O-])nn1CC(=O)Nc1ccc(Cc2ccncc2)cc1 | 3.88% |
| O=C(Nc1ccccc1)N1CCN(Cc2ccccc2)CC1 | 65.6% (active) |
| Cc1ccc(NC(=O)c2sc3nc(N)c(C#N)cc3c2N)cc1 | 74.1% (active) |
| COc1ccc(-c2csc(NC(=O)COC(=O)c3ccc(Br)o3)n2)cc1 | 7.27% |
| COc1cccc(C2SCC(=O)N2c2cccc(C)c2)c1OC (stereo unspecified) | 8.06% |
| Cc1ccnc(N2CCC(C(=O)NC3CCCCCC3)CC2)n1 | 6.88% |
| O=C(/C=C/c1ccc(F)cc1)Nc1cccc(S(=O)(=O)Nc2cccc(C(F)(F)F)c2)c1 | 9.17% |
| O=C1CCCC(O)=C1N=Nc1ccc2ncsc2c1 | 4.07% |
| Cc1nc2cc(NC(=O)CSc3nc4c(C)cccc4cc3C#N)ccc2s1 | 7.78% |
| COC(=O)[C@H](Cc1ccccc1)NC(=O)[C@@H]1C[C@H]1[C@@H](NC(=O)OCc1ccccc1)c1ccccc1 | 49.5% (active) |
| CCOC(=O)c1sc(NC(=O)CSc2ncccn2)c(C#N)c1C | 12.3% |
| CS(=O)(=O)c1ccc2nc(NC(=O)C3C4C=CC(C4)C3C(=O)O)sc2c1 (stereo unspecified) | 18.3% |
| Cc1ccccc1Cn1nc(C)c(NC(=O)C(F)(F)F)c1C | 2.3% |
| Cc1ccc(C(=O)/C=C/c2c(C)nn(-c3ccccc3)c2Cl)cc1 | 60.1% (active) |
| CCCCNS(=O)(=O)c1ccc2nc(SCC(=O)Nc3cc(C)cc(C)c3)[nH]c2c1 | 6.86% |
| Cc1ccc(-n2ncc3c(Nc4cccc(C(=O)O)c4)ncnc32)cc1 | 7.56% |
| O=C(CCc1[nH]c2ccccc2c1Sc1ccccc1)N(CCO)CCO | 8.37% |
| CO/N=C(\N)c1ccc([N+](=O)[O-])cc1 | 2.5% |
| CCCOC(=O)c1[nH]c2c(c1C)C(=O)CC(c1cc(OC)c(OC)c(OC)c1)C2 (stereo unspecified) | 2.5% |
| CSc1ccc(/C=C/C(=O)NC23CC4CC(CC(C4)C2)C3)cc1 | 2.59% |
| CNC(=S)N1CCN(c2ccccn2)CC1 | 3.85% |
| COc1cc(OC)nc(NC(=O)CCl)n1 | 15.4% |
| Cn1ncc2c(Nc3cccc4ccccc34)ncnc21 | 3.59% |

| Compound | protection (pct of control) |
| --- | --- |
| CCCCC(=O)Nc1ccc2c(c1)OCCO2 | 11% |
| CCOc1ccc(S(=O)(=O)n2ccnc2)c2ccccc12 | 40.7% (active) |
| Cc1c(NC(=S)NCc2ccc(F)cc2)cccc1[N+](=O)[O-] | 18% |
| Fc1c(F)c(C(F)(F)F)c(F)c(F)c1N1CCN(c2ccc3nnc(C(F)(F)F)n3n2)CC1 | 52.3% (active) |
| O=C(Nc1ccn(Cc2ccc(F)cc2)n1)c1ccncc1 | 61.8% (active) |
| Cc1cc(-c2ccc(/C=N/n3cnnc3)o2)c([N+](=O)[O-])cc1C | 28.4% |
| CCOCCCNC(=O)C(NC(=O)CNC(=O)c1ccccc1)c1ccc(C)cc1 (stereo unspecified) | 7.37% |
| CC1=C(C(=O)Nc2cc(C)ccn2)C(c2cnn(C)c2)C2=C(CC(c3ccccc3)CC2=O)N1 (stereo unspecified) | 4.9% |
| COc1ccc(NC(=O)Cn2c(=O)n(Cc3ccco3)c(=O)c3ccccc32)cc1 | 4.73% |
| Cc1[nH]c2ccccc2c1C(=O)COC(=O)c1c(-c2ccccc2)noc1C | 3.64% |
| COc1ccc(-n2c(C)cc(C(=O)COC(=O)c3cc(OC)c(OC)cc3NC(=O)c3cccs3)c2C)cc1 | 5.86% |
| COc1cc(-c2cc(C(=O)OCC(=O)Nc3ccc4c(c3)OCO4)c3ccccc3n2)cc(OC)c1OC | 4.84% |
| CC1(C)CC(=O)C(C=NCc2cccnc2)=C(O)C1 | 2.03% |
| OC(COc1ccccc1)Cn1cc(Br)cn1 (stereo unspecified) | 17.3% |
| CCOC(=O)c1c(-c2ccccc2)csc1NC(=S)NC(=O)c1ccccc1 | 9.01% |
| O=C(Cn1nc(Cc2cccnc2)c2ccccc2c1=O)NCC1CCCO1 (stereo unspecified) | 2.54% |
| CCOC(=O)c1sc(NC(=O)COc2ncnc3ccccc23)c(C(=O)OCC)c1C | 23.3% |
| O=C(CS(=O)(=O)Cc1ccccc1)Nc1cccnc1 | 20.4% |
| O=C(NNc1ccccn1)c1ccc(Cl)nc1 | 3.74% |
| CN(C(=O)c1c(Cl)cnn1C)C12CC3CC(CC(C3)C1)C2 | 6.9% |
| CC(C)(C)c1ccc(NC(=O)COC(=O)CCc2nc3ccccc3c(=O)[nH]2)cc1 | 4.79% |
| COC(=O)C1=CN(C)C=C(C(=O)OC)C1c1ccc(Cl)cc1Cl | 4.66% |
| COc1ccccc1NC(=O)CSc1nc2sc(C)c(C)c2c(=O)n1Cc1ccco1 | 48.9% (active) |
| COc1ccccc1-c1nnc(SCC(=O)Nc2cc(C)on2)o1 | 14.9% |
